Bioassay records (PubChem)
Luc counter: Counterscreen for Luciferase (Kinase-Glo TM) Inhibition | 200,000 tested, 0.28% active | Kinase-Glo luciferase, ATP luminescence, 8 min | Potency, µM (doses to about 38.3 µM), most hits filed as inhibitors | AID 1379, 2008; further: nearly all actives have a fitted effect of over 60% in size
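Inhibition of Kinase-Glo luciferase light generation was assessed at 10 uM ATP in pH 7.2 imidazole buffer, with luminescence measured after eight minutes at ambient temperature.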
SMN2 splice enh: qHTS Assay for Enhancers of SMN2 Splice Variant Expression; HEK293 SMN2-luciferase splicing reporter, luminescence, 30-36 h; Potency, µM (top dose mostly 46.1 µM), hits mostly activators; 210,000 tested, 2.8% active; further: nearly all actives have a fitted effect of over 55% in size
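HEK293 cells carry an SMN2 […]–luciferase reporter in which exon 7 inclusion puts luciferase in frame. Cells were plated 10-12 h before compound addition, then incubated 30-36 h at 37C. ONE-Glo luminescence was read; sodium butyrate at 4.5 mM final served as control.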
FLuc counter: qHTS profiling assay for firefly luciferase inhibitor/activator using purifed enzyme and Km concentrations of substrates (counterscreen for miR-21 project). Luciferin 4-monooxygenase (Photinus pyralis), P08659. purified FLuc, Km substrates, luminescence inhibition. Potency, µM (highest dose often 57.5 µM), hits mostly inhibitors. 360,000 tested, 6.9% active. AID 588342, 2011; further: nearly all actives have a fitted effect of over 55% in size
Target sequence (P08659 whole entry, looked up): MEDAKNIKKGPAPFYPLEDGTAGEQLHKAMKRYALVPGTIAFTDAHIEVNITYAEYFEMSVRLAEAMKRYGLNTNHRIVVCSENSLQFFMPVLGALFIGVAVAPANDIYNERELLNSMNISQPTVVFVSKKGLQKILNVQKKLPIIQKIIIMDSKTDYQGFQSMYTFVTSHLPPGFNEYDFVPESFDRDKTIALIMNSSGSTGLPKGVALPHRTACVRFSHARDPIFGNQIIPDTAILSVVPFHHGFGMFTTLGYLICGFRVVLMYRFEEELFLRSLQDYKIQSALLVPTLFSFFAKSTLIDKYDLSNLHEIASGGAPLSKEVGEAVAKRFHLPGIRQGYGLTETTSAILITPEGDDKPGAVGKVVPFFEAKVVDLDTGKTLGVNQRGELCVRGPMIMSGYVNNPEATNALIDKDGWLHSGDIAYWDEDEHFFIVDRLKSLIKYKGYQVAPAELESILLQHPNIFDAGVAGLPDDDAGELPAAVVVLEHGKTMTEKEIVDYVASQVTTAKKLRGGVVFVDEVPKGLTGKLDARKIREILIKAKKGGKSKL
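Biochemical qHTS of compounds, final roughly 60 µM downward over six points, against 10 nM purified firefly luciferase using Km concentrations of substrates (10 uM D-luciferin, 10 uM ATP) in Tris acetate pH 7.5 buffer; luminescence output.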
Rab9 prom act: qHTS Assay for Rab9 Promoter Activators | 320,000 tested, 2.8% active | Potency, µM (series often up to 9.22 µM), actives largely listed as activators | Huh7 Rab9 promoter-luciferase reporter, luminescence, 24 h; further: nearly all actives have a fitted effect of over 60% in size
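Luminescence read-out: Huh7 cells stably expressing Rab9-luciferase, treated 24 h with compound at 37 °C, then lysed with luciferase reagent for 10 min at ambient before reading.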
NPC1 promoter act: qHTS Assay for NPC1 Promoter Activators | Huh7 NPC1 promoter luciferase reporter, 24 h | Potency, µM (series often up to 9.22 µM), actives largely listed as activators | 320,000 tested, 2.4% active; further: nearly all actives have a fitted effect of over 60% in size
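Huh7 reporter cells (NPC1 promoter driving luciferase) are dosed with compound for 24 h at 37 °C, 5% CO2; luciferase detection reagent is then added and luminescence measured after 10 min at ambient temperature.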
Hits are given with their value; 0 = inactive; ? = inconclusive; - = not tested or not shown. A selection: hits, their analogues and other compounds. The true share with any hit is near 7.3%. The call rests on the fitted dose curve; in most records, active means well fitted curve in the direction sought with a large enough effect; inconclusive means small, poorly fitted or top-dose-only effect, or another doubt; inactive means no such curve, though single readings can be large; an effect the other way counts as inactive or inconclusive.

SMILES	Luc counter	SMN2 splice enh	FLuc counter	Rab9 prom act	NPC1 promoter act
N#CC(c1ccccc1O)N1N=C(c2ccccc2)CC1c1ccccc1 (stereo unspecified)	-	-	9.5µM	?	0
Cc1ccc(NC2=C([N+](=O)[O-])CS(=O)(=O)C2)cc1	0	0	13µM	0	0
Cc1nnc(-c2ccccc2)o1	-	-	0	0	0
Cc1ccc(NC(=O)c2ccc(=O)n(CC(=O)Nc3cc(C)cc(C)c3)n2)cc1	-	-	0	-	-
CCc1ccc(S(=O)(=O)c2cn(C)c3cc(N4CCC(C)CC4)c(F)cc3c2=O)cc1	-	-	0	-	-
O=C(N/N=C/c1ccc(N2CCOCC2)cc1)c1ccc(O)cc1	-	-	24µM	0	0
CCC(=O)NNc1ncnc2c1cnn2-c1ccc(C)c(Cl)c1	-	-	21µM	-	-
Cc1oc2c(c1C(=O)NCc1cc(C(=O)O)co1)CCCC2	0	0	0	0	0
COC(=O)Cc1c(C)nc2nc(NCc3ccc(Br)cc3)[nH]n2c1=O	-	0	?	-	-
Cn1cc(-c2cc3n(n2)CCC(=O)N3CCCC(=O)Nc2ccccc2Cl)c2ccccc21	-	-	0	-	-
CCn1c(CNC(=O)c2ccc(OC)cc2)nnc1SCC(=O)Nc1ccc(OC)cc1	-	0	0	-	-
COc1cccc(Nc2nc(-c3cccc(N4C(=O)c5ccccc5C4=O)c3)cs2)c1	0	0	2.4µM	0	0
CCn1c(SCC(=O)Nc2ccc3c(c2)OCCO3)nnc1-c1cccs1	0	0	11µM	0	0
CC(C)[C@H](NC(=O)Nc1ccc(Oc2ccccc2)cc1)C(=O)O	0	0	23.9µM	0	0
O=C(CSc1ccc(-c2ccc(Cl)cc2)nn1)N1CCCc2ccccc21	0	0	15µM	0	0
O=C(O)COc1ccc(/C=C/c2ccc3cccc([N+](=O)[O-])c3n2)cc1	0	0	2.69µM	0	0
CC(C)c1ccc(NC(=O)C(NS(=O)(=O)c2ccc3c(c2)CCC(=O)N3)c2ccccc2)cc1 (stereo unspecified)	-	0	?	-	-
CCOc1ccc(-c2nc(CSCC(=O)N3CCN(c4cccc(OC)c4)CC3)c(C)o2)cc1	0	0	24µM	0	0
COC(=O)c1cc(NC(=O)CCc2c(C)nc3nc(C)nn3c2C)cc(C(=O)OC)c1	-	0	0	-	-
CCOc1cc(-c2c(C#N)c(N)nc3c2CCc2ccccc2-3)ccc1O	0	13µM	0	0	0
COc1ccc(C(=O)Nc2nnc(S(=O)(=O)N3CCN(c4ccc(C)cc4)CC3)s2)cc1	-	-	0	-	-
CCCCOc1ccc(C(=O)N2CCCC2)cc1	0	11µM	?	0	0
COC(=O)c1[nH]c2cc(C)ccc2c1NC(=O)CN1CCCc2ccccc21	0	0	24µM	?	?
Cc1ccc(C2=NNC(c3cccc(F)c3)S2)cc1 (stereo unspecified)	0	1.6µM	0.43µM	0.5µM	0.56µM
Cc1ccc(CNS(=O)(=O)c2c(C)nc3sc(C)cn3c2=O)cc1	-	-	0	-	-
SMILES	Luc counter	SMN2 splice enh	FLuc counter	Rab9 prom act	NPC1 promoter act
Nc1c(C(=O)Nc2ccc3c(c2)OCCO3)nnn1Cc1cccc(Br)c1	-	-	?	4µM	?
C/C(=N\NC(=O)c1ccc2c(c1)OCO2)c1ccc(C(=O)O)s1	0	-	?	0	0
CC1(C)CCC2=C(O1)c1ccccc1C(=O)C2=O	0	0	-	0	0
O=C(N/N=C\c1cccnc1)c1ccc(Br)s1	-	-	9.5µM	0	0
CN(C)c1ccc(C(=O)NNC(=O)Nc2ccccc2)cc1	0	0	0	0	0
COc1cccc(/C=N/NC(=O)c2ccc(=O)[nH]n2)c1O	-	-	3.4µM	0	0
Cc1cc(C(=O)CN2C(=O)c3ccccc3C2=O)c(C)n1Cc1cccs1	0	14µM	0.85µM	0.4µM	0.5µM
CC1CCN(C(=O)CN2CCSc3ccccc32)CC1	-	-	0	-	-
O=c1sc2ccccc2n1COc1ccccc1	0	0	0	0	0
COCC(C)n1c(C)cc(C(=O)COC(=O)c2ccc3ncsc3c2)c1C (stereo unspecified)	0	0	17µM	0	0
Cc1c(-c2nc(N)nc(Nc3ccccc3)n2)oc2ccccc12	0	11µM	4.8µM	2.5µM	1.4µM
CNC(=O)c1c(NC(=O)c2nc(SCc3ccc(C)cc3)ncc2Cl)sc2c1CCCC2	-	0	0	-	-
O=C(Nc1ccc(C(F)(F)F)cc1)c1ccc2nc[nH]c2c1	0	0	?	0	0
CC1CCN(C(=O)COC(=O)c2ccc(Br)o2)CC1	0	0	24µM	0	0
